Screening results from PubChem.
Rab2A wt mod = modulators of GTP binding to Rab2A wildtype, primary screen, biochemical, dog, bead-based flow cytometry, multiplex; Ras-related protein Rab-2A (Canis lupus familiaris), P61105; GST-Rab2 wt beads, Bodipy-GTP binding; GTP binding activity, % at 10 µM; 190,000 tested, 0.19% active;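 active = GTP binding activity at least 20 points away from 100%, either lowered or raised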
HRas wt GTP = modulators of GTP binding to HRas wildtype, primary screen, biochemical, bead-based flow cytometry, multiplex | 190,000 tested, 0.14% active | GST-Ras wt beads, Bodipy-FL-GTP binding; actives lie on both sides | GTP binding activity, % at 10 µM | GTPase HRas (Homo sapiens), P01112;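 active = GTP binding activity at least 20% away from the 100% baseline, either lowered as inhibitor or raised as activator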
Target sequence (P01112 whole entry, looked up): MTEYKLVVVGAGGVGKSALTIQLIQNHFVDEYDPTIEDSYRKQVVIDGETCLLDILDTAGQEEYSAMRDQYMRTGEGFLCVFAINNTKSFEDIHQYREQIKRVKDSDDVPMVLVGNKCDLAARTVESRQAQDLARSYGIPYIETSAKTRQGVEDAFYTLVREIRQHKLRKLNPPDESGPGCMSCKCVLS
Rab7 wt modul = modulators of GTP binding to Rab7, primary screen, biochemical, wildtype, multiplex bead flow cytometry; AID 758, 2007; GST-Rab7 beads, fluorescent GTP binding; actives lie on both sides; untreated = 100%, excess cold GTP = 0%; GTP binding activity (percent of control), % at 10 µM; 190,000 tested, 0.055% active; Rab7 GTPase wild type (dog), Bodipy-FL-GTP binding;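 active = fluorescent GTP binding to Rab7 beads changed by at least 20 points from the 100% baseline, either direction, mostly lower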;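 note: median green fluorescence of bound Bodipy-FL-GTP per Rab7 bead population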
Cdc42 wt = modulators of GTP binding to wildtype Cdc42, primary screen, biochemical, multiplex bead flow cytometry, Bodipy-GTP; Cell division control protein 42 homolog (Homo sapiens), P60953; GST-Cdc42 beads; actives lie on both sides; percent activity (GTP binding), % at 10 µM; 190,000 tested, 0.2% active;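 active = percent activity GTP binding at least 20 points away from the 100% baseline, either down as inhibitor or up as activator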;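 note: median bead fluorescence of bound Bodipy-FL-GTP at 100 nM; below 100% means less GTP binding so inhibitor and above means activator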
Target sequence (P60953 whole entry, looked up): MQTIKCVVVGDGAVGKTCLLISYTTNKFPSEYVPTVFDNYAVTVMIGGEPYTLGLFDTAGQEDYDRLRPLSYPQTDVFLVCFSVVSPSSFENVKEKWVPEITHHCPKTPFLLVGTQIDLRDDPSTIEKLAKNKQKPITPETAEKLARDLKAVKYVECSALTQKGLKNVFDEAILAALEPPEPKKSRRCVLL
Rac1 mut GTP = GTP binding modulators of activated mutant Rac1, primary screen, biochemical, bead-based flow cytometry, multiplex, fluorescent GTP; Ras-related C3 botulinum toxin substrate 1 (Homo sapiens), P63000; GST-Rac1 activated beads; actives lie on both sides; 100% means binding = to untreated wells; percent activity (GTP binding), % at 10 µM; 190,000 tested, 0.11% active;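 active = GTP binding at least 20 percentage points away from the 100% baseline, in either direction, so actives lie on both sides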
Rac1 wt GTP bind = wildtype Rac1 GTP binding modulators, primary screen, biochemical, GST-Rac1 beads, flow cytometry, multiplex. fluorescent GTP binding; actives lie on both sides; 0 = cold GTP competed, 100 = untreated. GTP binding activity (% of control), % at 10 µM. 190,000 tested, 0.27% active;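 active = GTP binding activity at least 20 points away from the 100% control level, either lower or higher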
Large screens that a line does not name were inactive; [ ] = remark or other dose. This is a sample that favours compounds with a hit; in the whole collection about 0.38% have one here.

CCCC(=O)Nc1ccc(N2CCN(S(C)(=O)=O)CC2)cc1	none
Cc1ccc(-c2csc3nc4c5ccccc5c(NCCCN(C)C)nn4c(=O)c23)cc1	Rab2A wt mod 77.0, HRas wt GTP 73.0, Cdc42 wt 72.0, Rac1 wt GTP bind 79.0
CCCOC1OC(=O)c2c1ccc(OC)c2OC (stereo not drawn)	none
NC(=O)NOCc1ncc(C(F)(F)F)cc1Cl	Rac1 wt GTP bind 120[activator]
CCOC(=O)N1CCc2c(sc3nc4n(c(=O)c23)N=C(C)CS4)C1	none
CCC1(c2ccccc2)NC(=O)N(CC(=O)Nc2cccc(C#N)c2)C1=O (stereo not drawn)	none
Fc1cccc(Nc2ncnc3[nH]ncc23)c1	Rac1 wt GTP bind 79
O=C(COC(=O)/C=C/c1cccc([N+](=O)[O-])c1)NCc1ccc2c(c1)OCO2	Rac1 mut GTP 79
COc1cc2[nH]c(=S)n(CC3CCCO3)c(=O)c2cc1OC (stereo not drawn)	none
FC(F)(F)c1cccc(NC(=S)NNC(=S)NCc2ccccc2)c1	Rac1 mut GTP 80.0
CSc1nnc(C)c(/C=C/Nc2ccc(F)cc2)n1	none
O=C(O)C1=C[C@@H](c2ccccc2)C[C@@H](OCc2ccc(CO)cc2)O1	none
CCN1/C(=C\C=C2\C(=O)N(C)C(=S)N2C)Sc2ccccc21	none
COc1cc(NS(=O)(=O)c2ccc(Nc3nc(-c4ccccc4)cs3)cc2)nc(OC)n1	Rab2A wt mod 77, HRas wt GTP 79, Cdc42 wt 71, Rac1 wt GTP bind 73
CCCc1nc2c(=O)n(C)c(=O)nc-2n(C)n1	Cdc42 wt 74
N#C/C(=C(/O)COc1ccc(Br)cc1)c1nnc2n1CCCCC2	Rab2A wt mod 77, Cdc42 wt 76, Rac1 mut GTP 75, Rac1 wt GTP bind 78
O=C(O)CSc1ncccc1C(=O)O	none
COC(=O)c1ccc(C)c(NC(=O)CCc2ccc(OC)c(OC)c2)c1	none
Cc1ccc(NC(=O)CSC2=C(C#N)C(c3ccc4c(c3)OCO4)C3=C(CCCC3=O)N2)c(C)c1 (stereo not drawn)	none
N#CC(C#N)=C(Nc1ccc(F)cc1)SCc1cccc(Br)c1	Cdc42 wt 127.0[activator], Rac1 wt GTP bind 134.0[activator]
CN(C)CCNC(=S)Nc1ccc(F)c(F)c1F	none
O=C(O)c1cccnc1SCc1ccccc1Cl	Cdc42 wt 122.0[activator], Rac1 mut GTP 121.0[activator], Rac1 wt GTP bind 131.0[activator]
O=C(CCCN1C(=O)/C(=C/c2ccccc2Cl)SC1=S)NNC(=O)c1ccccc1Cl	none
COc1ccc(/C=N/NC(=O)CN(Cc2ccccc2)S(=O)(=O)c2ccc3c(c2)OCCO3)cc1	none
CC(C)C(=O)N(Cc1cc(=O)[nH]c2ccccc12)c1ccccc1	none
Cc1ccccc1OCCn1cc(/C(N)=N/O)c2ccccc21	none
OCCC1CN(Cc2ccccc2O)CCN1CCc1ccccc1 (stereo not drawn)	Rab2A wt mod 16.0, HRas wt GTP 18.0, Rab7 wt modul 10.0, Cdc42 wt 16.0, Rac1 mut GTP 13.0, Rac1 wt GTP bind 12.0
Cc1ccn2c(NCc3ccc4c(c3)OCO4)c(-c3ccc(O)cc3)nc2c1	Cdc42 wt 145.0[activator], Rac1 wt GTP bind 135.0[activator]
O=C1c2ccccc2C(=O)N1CCCCN(C(=O)c1cc2ccccc2oc1=O)c1ccc(Cl)cc1	Rab2A wt mod 46.0, HRas wt GTP 51.0, Rab7 wt modul 29.0, Cdc42 wt 43.0, Rac1 mut GTP 53.0, Rac1 wt GTP bind 50.0
CC1C(=O)CCCCCCCCCC2C1(N1CCOCC1)CS2(=O)=O (stereo not drawn)	none
CCCc1nc2oc3c(=O)[nH]cnc3c2c2c1CCCC2	Rac1 wt GTP bind 79
COC(=O)c1ccc2nc(Nc3nc4c(F)cc(F)cc4s3)sc2c1	Rab2A wt mod 79.0
Cc1ccc(C)c(OCC(=O)N2CCOCC2)c1	none
O=C(Nc1cccc(S(=O)(=O)N2CCCC2)c1)c1ccc2c(c1)OCO2	none
COc1cccc(-n2c(SCC(=O)NCCC3=CCCCC3)nc3n[nH]c(C)c3c2=N)c1	Rab2A wt mod 76.0, HRas wt GTP 73.0, Cdc42 wt 75.0
O=C(O)c1ccc(N2C(=O)/C(=C/c3ccc(-c4ccc([N+](=O)[O-])cc4)o3)C=C2c2ccccc2)cc1	Cdc42 wt 75.0, Rac1 mut GTP 79.0, Rac1 wt GTP bind 79.0
O=C(CCCCCNc1nc(=S)[nH]c2ccccc12)NCCc1ccc(Cl)cc1	none
Cc1ccc(-c2csc3nc4c5ccccc5c(NCCCN5CCOCC5)nn4c(=O)c23)cc1	Rab2A wt mod 59.0, HRas wt GTP 60.0, Cdc42 wt 57.0, Rac1 wt GTP bind 60.0
